Consider six compounds from PubChem BioAssay (NCATS).

The nature of assay [1]: Counterscreen for APE1 Inhibitors: Fluorescent Dye Displacement Assay (AID 2564).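 Also: loss of thiazole orange fluorescence as the dye is displaced from duplex DNA; 0% = ThO with dsDNA and no compound and -100% = ThO without dsDNA.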 In outline:
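Compounds are scored by their ability to displace Thiazole Orange (250 nM) from a 50 nM TAMRA-tagged duplex bearing a tetrahydrofuran abasic site. Buffer is 50 mM Tris-HCl pH7.5, 50mM NaCl, 2 mM MgCl2, 0.01% Tween-20.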

Assay [2] has as its target Endonuclease 4 (Escherichia coli (strain K12)) (UniProt P0A6C1). The assay can be described thus: Counterscreen for APE1 Inhibitors: qHTS Assay for Inhibitors of Endonuclease IV (AID 2565).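 Also: plate controls were uninhibited enzyme wells for no effect and no enzyme buffer wells for full effect.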 The procedure, abridged: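 E. coli EndoIV at 2 nM final, preincubated 15 min at room temperature with compound, then 50 nM TAMRA/BHQ-2 THF abasic-site duplex added. Buffer: 50 mM Tris-HCl pH 7.5, 50 mM NaCl, 2 mM MgCl2, 1 mM DTT, 0.01% Tween-20. Kinetic fluorescence increase, third minus first read.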

Assay [3] concerns the target DNA repair nuclease/redox regulator APEX1 (Homo sapiens) (UniProt P27695). Put plainly: Confirmation qHTS Assay for Inhibitors of the Human Apurinic/apyrimidinic Endonuclease 1 (APE1) (AID 2572). Also: potency is read from the fitted curve at half-maximal effect; nearly all actives have a fitted effect of over 30% in size. Particulars: purified APE1, fluorogenic abasic-site DNA cleavage. The procedure, abridged:
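Enzyme preincubated 15 min at room temperature with compound; reaction started with 50 nM final double-stranded THF abasic-site substrate (5'-TAMRA, 3'-BHQ-2). Fluorescence read kinetically (525/598 nm); third-minus-first read difference gives reaction progress.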
(Quantitative high-throughput screening tests each substance at several concentrations.)

Assay [4] shares this target. The assay can be described thus: qHTS FP-Based Assay for Inhibitors of the Human Apurinic/apyrimidinic Endonuclease 1 (APE1) (AID 2573). Also: % is scaled to controls: 0 for no effect and ±100 for the full control effect.
For assay [5], the target named is Rap guanine nucleotide exchange factor 3 (Homo sapiens) (UniProt O95398). The assay can be described thus: Confirmatory qHTS for antagonist of cAMP-regulated guanine nucleotide exchange factor 3 (EPAC1) (AID 1645880). Also: nearly all actives have a fitted effect of over 55% in size. Also: potency is read from the fitted curve at half-maximal effect.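 As to activity, negative = inhibition: plate controls were DMSO only for no effect and full effect of the ATA control for full effect.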 Particulars: EPAC1 Rap1B-BODIPY-GDP exchange, fluorescence; activity, negative = inhibition: at 115 µM (top of the series). In outline:
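Nucleotide exchange uses 100 nM EPAC1, 250 nM RAP1B-BODIPY-GDP and 50 uM GDP, with compounds in a concentration-titration series. After 5 min at room temperature, fluorescence (480 nm ex/540 nm em) is read every 5 min for 30 min. Data are normalized to control ATA and DMSO.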

Assay [6] shares this target. Put plainly: Confirmatory qHTS for agonist of cAMP-regulated guanine nucleotide exchange factor 3 (EPAC1) (AID 1645881).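 Also: EPAC1 catalysed release of BODIPY-GDP from Rap1B seen as fluorescence loss; nearly all actives have a fitted effect of over 75% in size.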
Assay [7] has as its target Rap guanine nucleotide exchange factor 4 (Homo sapiens) (UniProt Q8WZA2). The assay can be described thus: Confirmatory qHTS for agonist of cAMP-regulated guanine nucleotide exchange factor 4 (EPAC2) (AID 1645884).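 Also: nucleotide exchange releases bodipy-GDP from Rap1 and this lowers its fluorescence; % is scaled to controls: 0 for no effect and ±100 for the full control effect; nearly all actives have a fitted effect of over 65% in size.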
Assay [8] has the same target. The assay can be described thus: Confirmatory qHTS for antagonist of cAMP-regulated guanine nucleotide exchange factor 4 (EPAC2) (AID 1645885). Also: % is scaled to controls: 0 for no effect and ±100 for the full control effect; nearly all actives have a fitted effect of over 25% in size.
For assay [9], the target named is Rap guanine nucleotide exchange factor 3 (Homo sapiens) (UniProt O95398). The assay can be described thus: Counterscreen qHTS for antagonist of cAMP-regulated guanine nucleotide exchange factor 3 (EPAC1) (AID 1645888).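 Also: fluorescence loss as bound BODIPY-GDP is released from Rap1B; % of control where 0% means no effect.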 The procedure, abridged:
(§1)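 Rap1B–BODIPY-GDP (250 nM) with 50 uM GDP; compounds pin-transferred to 9.74 nM–152 uM final (activator) or from 7.32 nM upwards (inhibitor). Fluorescence Ex/Em 480/540 nm read at 5 and 30 min, then after adding cAMP or buffer, at room temperature.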

Assay [10] has the same target. The assay can be described thus: Counterscreen qHTS for agonist of cAMP-regulated guanine nucleotide exchange factor 3 (EPAC1) (AID 1645889). Also: % of control where 0% means no effect; nearly all actives have a fitted effect of over 40% in size. The procedure, abridged:
as §1
For orientation: The purpose of a counterscreen is to sort out artefacts and off-target activity.

Assay [11] deals with Lysosomal acid glucosylceramidase (Homo sapiens) (UniProt P04062). The assay can be described thus: Glucocerebrosidase-p2 (AID 348; in the data active = potency below about 10 µM; also: potency is read from the fitted curve at half-maximal effect). To be noted: purified GBA, blue fluorogenic substrate, 40 min. In outline:
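Compounds titrated from 0.6 nM upwards against 0.2 nM enzyme in pH 5.9 citric acid/KH2PO4, taurocholate, tween-20; blue fluorogenic substrate 80 uM, 40 min room temperature, stopped and read Ex 365/Em 440 for AC50.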

Assay [12] is described as follows: AP1 Signaling Pathway (AID 357; active = well fitted curve in either direction with a large enough effect, not every such curve was filed as active;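 also: ME-180 reporter cells stimulated with EGF at its EC50 level; % is scaled to controls: 0 for no effect and ±100 for the full control effect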). To be noted: ME-180 AP-1-bla reporter, EGF-induced, beta-lactamase ratio, 5 h; at 7.69 µM (top of the series) unless noted. In outline: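 A ratiometric CCF4 readout (405 nm excitation; 460 and 530 nm emission) quantified AP-1-driven beta-lactamase in ME-180 cells after 5 h with compound and EC50 EGF; AC50 values were derived for activators and inhibitors.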

The target in assay [13] is Cytochrome P450 1A2 (Homo sapiens) (UniProt P05177). The assay can be described thus: p450-cyp1a2 (AID 410; calls by dose curve; also: potency is read from the fitted curve at half-maximal effect). In outline: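 Luminescent readout of luciferin formed from Luciferin-ME by human CYP1A2; data normalized against complete inhibition by 57 uM furafylline. Enzyme 20nM, substrate 100uM at Km, 100mM KPO4 buffer, 60 min reaction at room temperature.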
A short description of assay [14]: NFAT Signaling Pathway (AID 444; active = well fitted curve in either direction with a large enough effect, not every such curve was filed as active;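 also: carbachol stimulus at about its EC50 of 1 µM final; % is scaled to controls: 0 for no effect and ±100 for the full control effect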). To be noted: Jurkat NFAT-bla M1, carbachol, beta-lactamase ratio, 5 h; at 7.69 µM (top of the series) unless noted. The procedure, abridged: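 Jurkat cells with NFAT-driven β-lactamase reporter and co-expressed M1 receptor, stimulated with carbachol (final 1 uM, ~EC50), compound titration, 5 h at 37 °C. CCF4 loaded 1 h at RT; 460/530 nm ratio gave %activity and AC50.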

A short description of assay [15]: Stat Signaling Pathway (AID 446; active = well fitted curve in either direction with a large enough effect, not every such curve was filed as active;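 also: ME-180 cervical cancer cells given 40 pM IL-6 alongside compound; SIE-controlled beta-lactamase reporter measured as 460/530 nm FRET emission ratio; % is scaled to controls: 0 for no effect and ±100 for the full control effect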). In outline: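 Reporter line: ME-180 cervical carcinoma, SIE-beta-lactamase. Treatment: compound with 40 pM IL-6, 5 hrs, 37 C, in low-serum OPTI-MEM with 10 mM HEPES pH 7.3. Detection: 460/530 nm fluorescence.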
Assay [16] has as its target Glucocorticoid receptor (Homo sapiens) (UniProt P04150). Put plainly: GR-GFP Redistribution (AID 450;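 active = compounds whose dose series gives a full or clear partial fitted curve of increased nuclear translocation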; also: potency is read from the fitted curve at half-maximal effect). To be noted: U2OS GR-GFP nuclear translocation, laser cytometry, 2 h.
For assay [17] the target is unchanged. Put plainly: GR-EFC Redistribution (AID 451; calls by dose curve; also: potency is read from the fitted curve at half-maximal effect). Particulars: CHO-K1 GR-EFC translocation, beta-gal luminescence, 2 h. The procedure, abridged: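 CHO-K1 cells expressing nuclear EA and GR-ED fragments of b-gal; compounds titrated up to 46 uM final, 2 h at 37 C. GR nuclear translocation read as complemented b-gal luminescence after 1 h RT detection.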
Assay [18] addresses 3',5'-cyclic-AMP phosphodiesterase 4B (Homo sapiens) (UniProt Q07343). Put plainly: qHTS Assay for Inhibitors of PDE-IV (AID 607; active = well fitted activation curve with a large enough effect in the main read-out, with a control signal flat, not every such curve was filed as active; also: % of control where 0% means no effect). In outline: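 Cell-based read-out of cAMP via a modified cyclic nucleotide-gated channel and membrane potential dye (535/590 nm) in HEK293 cells expressing PDE4 endogenously. Compounds tested up to 22.9 uM final; 100 uM RO 20-1724 reference.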
Assay [19] concerns the target Cytochrome P450 2C9 (Homo sapiens) (UniProt P11712). The assay can be described thus: qHTS Assay for Inhibitors and Substrates of Cytochrome P450 2C9 (AID 883). Also: potency is read from the fitted curve at half-maximal effect; nearly all actives have a fitted effect of over 60% in size. The procedure, abridged: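 10nM CYP2C9 + 100uM Luciferin-H (=KM), 25mM KPO4; cpd 10 min 37C; NADPH regen, 60 min 37C; stop/detect with P450 Glo-Buffer 20 min; luminescence. Norm. to 57uM sulphaphenazole as full inhibition.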

In assay [20] the target is Cytochrome P450 3A4 (Homo sapiens) (UniProt P08684). The assay can be described thus: qHTS Assay for Activators of Cytochrome P450 3A4 (AID 885). Also: nearly all actives have a fitted effect of over 65% in size. The procedure, abridged:
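Signal was normalized against complete inhibition by 57 uM ketoconazole. The reaction used 20nM CYP3A4 with 25uM Luciferin-PPXE, 10-min compound preincubation and a 60-min NADPH-supported step at RT.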

Assay [21] concerns the target Cytochrome P450 2C19 (Homo sapiens) (UniProt P33261). The assay can be described thus: qHTS Assay for Inhibitors and Substrates of Cytochrome P450 2C19 (AID 899). Also: potency is read from the fitted curve at half-maximal effect; nearly all actives have a fitted effect of over 60% in size. The procedure, abridged:
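Luminescent read-out of luciferin formed from Luciferin-H EGE (10uM, equal to KM). Enzyme 5nM in 50mM KPO4; compound added, 10 min at 37C, then NADPH regenerating system for 60 min at 37C. Full inhibition defined by 57uM ketoconazole.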

Assay [22] deals with Catechol O-methyltransferase (Homo sapiens) (UniProt P21964). The assay can be described thus: Confirmatory Screen for Target Class Profiling of Small Molecule Inhibitors of Methyltransferases (AID 1745852; calls by dose curve; also: potency is read from the fitted curve at half-maximal effect). Particulars: MTase-Glo luminescence, SAH detection, recombinant enzyme; measured here: COMT max response; stronger effect = lower value.
Assay [23] concerns the target Guanidinoacetate N-methyltransferase (Homo sapiens) (UniProt Q14353). The description is as above. Particulars: activity change, negative = inhibition: at 57.3 µM (top of the series) unless noted.
The target in assay [24] is Nicotinamide N-methyltransferase (Homo sapiens) (UniProt P40261). The description is as above. Particulars: MTase-Glo luminescence, SAH detection, recombinant enzyme; measured here: NNMT max response; stronger effect = lower value.
For assay [25], the target named is Phenylethanolamine N-methyltransferase (Homo sapiens) (UniProt P11086). The assay is described as above. Particulars: MTase-Glo luminescence, SAH detection, recombinant enzyme; measured here: PNMT max response; stronger effect = lower value.

Results filed as inconclusive are left out. Some of the results follow. The source made the active and inactive calls. Unless noted, calls follow the shape of the dose curve; as a rule, active = well fitted curve in the direction sought with a large enough effect; inconclusive = small, poorly fitted or top-dose-only effect, or another doubt; inactive = no such curve, though single readings can be large; an effect the other way counts as inactive or inconclusive.

Chain of Glucocorticoid receptor (Homo sapiens) (P04150 whole entry, looked up, the tested form may be a part): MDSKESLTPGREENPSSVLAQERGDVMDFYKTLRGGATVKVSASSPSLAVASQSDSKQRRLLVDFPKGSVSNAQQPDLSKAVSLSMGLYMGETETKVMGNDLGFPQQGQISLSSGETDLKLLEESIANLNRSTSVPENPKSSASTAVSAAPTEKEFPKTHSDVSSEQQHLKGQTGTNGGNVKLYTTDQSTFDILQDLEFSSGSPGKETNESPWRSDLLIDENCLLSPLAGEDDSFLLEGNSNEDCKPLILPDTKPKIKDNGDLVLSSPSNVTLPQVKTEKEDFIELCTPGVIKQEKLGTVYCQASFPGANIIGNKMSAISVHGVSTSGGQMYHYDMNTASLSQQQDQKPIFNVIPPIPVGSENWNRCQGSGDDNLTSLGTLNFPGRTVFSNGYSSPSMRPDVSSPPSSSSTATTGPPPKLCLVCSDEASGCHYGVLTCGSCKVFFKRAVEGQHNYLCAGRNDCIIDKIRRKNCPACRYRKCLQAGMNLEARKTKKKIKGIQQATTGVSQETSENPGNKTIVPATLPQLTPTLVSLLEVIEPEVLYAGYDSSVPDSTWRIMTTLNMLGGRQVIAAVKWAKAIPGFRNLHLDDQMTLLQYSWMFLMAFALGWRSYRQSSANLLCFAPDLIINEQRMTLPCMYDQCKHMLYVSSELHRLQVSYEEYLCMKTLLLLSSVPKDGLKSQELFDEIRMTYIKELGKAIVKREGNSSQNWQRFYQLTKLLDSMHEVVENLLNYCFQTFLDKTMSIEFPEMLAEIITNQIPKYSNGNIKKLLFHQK
Chain of Rap guanine nucleotide exchange factor 3 (Homo sapiens) (O95398 whole entry, looked up): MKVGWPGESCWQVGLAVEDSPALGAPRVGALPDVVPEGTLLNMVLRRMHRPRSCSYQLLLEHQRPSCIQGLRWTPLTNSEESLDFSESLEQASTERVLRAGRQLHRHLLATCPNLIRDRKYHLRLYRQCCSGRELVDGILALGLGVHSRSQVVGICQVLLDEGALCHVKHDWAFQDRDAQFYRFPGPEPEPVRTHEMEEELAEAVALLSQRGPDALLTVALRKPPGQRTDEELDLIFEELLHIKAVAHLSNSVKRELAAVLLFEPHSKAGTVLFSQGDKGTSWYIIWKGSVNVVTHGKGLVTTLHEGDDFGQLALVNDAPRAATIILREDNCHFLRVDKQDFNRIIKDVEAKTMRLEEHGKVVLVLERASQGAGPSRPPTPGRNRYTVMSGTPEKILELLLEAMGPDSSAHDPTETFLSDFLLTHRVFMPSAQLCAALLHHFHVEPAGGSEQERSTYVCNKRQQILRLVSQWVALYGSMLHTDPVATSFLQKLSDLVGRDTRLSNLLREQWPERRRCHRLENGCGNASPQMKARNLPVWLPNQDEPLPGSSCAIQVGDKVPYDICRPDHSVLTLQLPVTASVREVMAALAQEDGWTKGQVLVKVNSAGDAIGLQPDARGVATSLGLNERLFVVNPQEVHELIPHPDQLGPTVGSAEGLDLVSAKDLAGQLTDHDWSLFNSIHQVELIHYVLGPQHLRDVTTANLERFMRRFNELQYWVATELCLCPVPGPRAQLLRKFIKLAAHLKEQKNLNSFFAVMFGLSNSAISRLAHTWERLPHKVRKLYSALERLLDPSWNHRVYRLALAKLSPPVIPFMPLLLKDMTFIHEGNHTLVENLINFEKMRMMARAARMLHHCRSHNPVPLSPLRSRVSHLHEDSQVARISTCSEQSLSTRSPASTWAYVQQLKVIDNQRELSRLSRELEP
Chain of Rap guanine nucleotide exchange factor 4 (Homo sapiens) (Q8WZA2 whole entry, looked up): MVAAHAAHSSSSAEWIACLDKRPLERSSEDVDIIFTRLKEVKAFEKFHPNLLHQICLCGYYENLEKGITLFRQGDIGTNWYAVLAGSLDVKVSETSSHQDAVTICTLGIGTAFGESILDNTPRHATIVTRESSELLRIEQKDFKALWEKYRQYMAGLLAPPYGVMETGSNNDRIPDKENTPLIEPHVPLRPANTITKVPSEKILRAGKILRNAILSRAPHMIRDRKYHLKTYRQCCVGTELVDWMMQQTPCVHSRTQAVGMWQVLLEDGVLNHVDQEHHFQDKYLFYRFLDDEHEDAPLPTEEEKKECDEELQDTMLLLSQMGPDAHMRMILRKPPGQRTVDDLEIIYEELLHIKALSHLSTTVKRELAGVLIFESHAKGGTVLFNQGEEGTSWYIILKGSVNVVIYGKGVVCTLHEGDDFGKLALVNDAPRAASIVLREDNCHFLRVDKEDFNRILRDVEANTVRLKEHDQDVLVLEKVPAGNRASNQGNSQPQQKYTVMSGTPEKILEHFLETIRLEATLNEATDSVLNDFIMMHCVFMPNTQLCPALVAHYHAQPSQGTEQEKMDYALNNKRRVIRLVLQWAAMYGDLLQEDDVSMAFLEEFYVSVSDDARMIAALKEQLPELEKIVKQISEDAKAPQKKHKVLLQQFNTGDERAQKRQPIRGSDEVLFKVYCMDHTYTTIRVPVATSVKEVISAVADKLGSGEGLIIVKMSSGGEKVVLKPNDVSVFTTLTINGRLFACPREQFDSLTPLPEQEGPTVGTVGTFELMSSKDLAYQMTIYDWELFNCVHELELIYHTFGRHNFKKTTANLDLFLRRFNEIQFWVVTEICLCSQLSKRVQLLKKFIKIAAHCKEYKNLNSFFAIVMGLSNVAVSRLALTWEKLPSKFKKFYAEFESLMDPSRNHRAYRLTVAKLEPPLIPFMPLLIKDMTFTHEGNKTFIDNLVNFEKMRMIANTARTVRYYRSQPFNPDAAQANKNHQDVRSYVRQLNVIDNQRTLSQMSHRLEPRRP
Chain of DNA repair nuclease/redox regulator APEX1 (Homo sapiens) (P27695 whole entry, looked up): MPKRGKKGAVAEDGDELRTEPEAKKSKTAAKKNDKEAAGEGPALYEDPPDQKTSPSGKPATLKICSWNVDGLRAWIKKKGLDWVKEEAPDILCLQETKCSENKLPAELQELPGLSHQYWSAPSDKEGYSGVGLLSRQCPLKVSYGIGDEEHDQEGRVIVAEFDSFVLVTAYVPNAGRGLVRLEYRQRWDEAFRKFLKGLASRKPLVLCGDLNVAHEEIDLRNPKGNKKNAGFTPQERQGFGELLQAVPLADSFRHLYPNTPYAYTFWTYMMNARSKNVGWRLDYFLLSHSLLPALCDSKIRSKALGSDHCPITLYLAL
Chain of Cytochrome P450 2C9 (Homo sapiens) (P11712 whole entry, looked up): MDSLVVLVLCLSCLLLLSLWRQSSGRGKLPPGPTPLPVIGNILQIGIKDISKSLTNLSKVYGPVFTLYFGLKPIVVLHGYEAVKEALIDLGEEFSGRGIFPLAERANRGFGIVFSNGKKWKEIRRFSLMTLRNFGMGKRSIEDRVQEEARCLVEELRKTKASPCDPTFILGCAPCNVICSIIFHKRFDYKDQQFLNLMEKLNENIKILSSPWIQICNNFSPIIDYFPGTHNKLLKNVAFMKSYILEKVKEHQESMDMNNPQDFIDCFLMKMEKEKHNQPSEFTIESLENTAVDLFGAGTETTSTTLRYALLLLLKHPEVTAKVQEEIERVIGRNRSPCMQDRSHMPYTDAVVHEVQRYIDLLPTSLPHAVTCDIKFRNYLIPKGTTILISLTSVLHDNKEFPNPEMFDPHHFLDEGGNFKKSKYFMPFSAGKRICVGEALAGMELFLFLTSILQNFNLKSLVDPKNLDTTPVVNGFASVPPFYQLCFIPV
Chain of Cytochrome P450 3A4 (Homo sapiens) (P08684 whole entry, looked up): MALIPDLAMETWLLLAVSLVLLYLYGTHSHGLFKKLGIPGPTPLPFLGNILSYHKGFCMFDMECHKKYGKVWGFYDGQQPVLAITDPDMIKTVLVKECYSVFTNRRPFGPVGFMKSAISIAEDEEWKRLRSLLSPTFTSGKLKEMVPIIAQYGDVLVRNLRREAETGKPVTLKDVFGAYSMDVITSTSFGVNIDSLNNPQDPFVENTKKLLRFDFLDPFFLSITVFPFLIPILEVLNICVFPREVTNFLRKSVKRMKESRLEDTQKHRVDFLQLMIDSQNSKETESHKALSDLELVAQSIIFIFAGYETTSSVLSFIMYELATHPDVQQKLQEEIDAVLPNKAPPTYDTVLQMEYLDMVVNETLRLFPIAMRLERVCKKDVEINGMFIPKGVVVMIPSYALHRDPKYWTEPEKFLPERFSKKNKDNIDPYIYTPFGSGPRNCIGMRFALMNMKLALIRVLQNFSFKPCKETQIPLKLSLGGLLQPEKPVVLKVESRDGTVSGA
Chain of Catechol O-methyltransferase (Homo sapiens) (P21964 whole entry, looked up): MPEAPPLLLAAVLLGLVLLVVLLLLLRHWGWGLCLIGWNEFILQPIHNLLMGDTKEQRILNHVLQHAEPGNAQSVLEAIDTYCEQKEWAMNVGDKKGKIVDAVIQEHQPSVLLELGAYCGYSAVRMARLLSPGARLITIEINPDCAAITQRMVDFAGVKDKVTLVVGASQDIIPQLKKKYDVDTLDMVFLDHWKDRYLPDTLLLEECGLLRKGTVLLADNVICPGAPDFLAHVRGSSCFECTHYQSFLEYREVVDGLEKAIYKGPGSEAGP
Chain of Cytochrome P450 1A2 (Homo sapiens) (P05177 whole entry, looked up): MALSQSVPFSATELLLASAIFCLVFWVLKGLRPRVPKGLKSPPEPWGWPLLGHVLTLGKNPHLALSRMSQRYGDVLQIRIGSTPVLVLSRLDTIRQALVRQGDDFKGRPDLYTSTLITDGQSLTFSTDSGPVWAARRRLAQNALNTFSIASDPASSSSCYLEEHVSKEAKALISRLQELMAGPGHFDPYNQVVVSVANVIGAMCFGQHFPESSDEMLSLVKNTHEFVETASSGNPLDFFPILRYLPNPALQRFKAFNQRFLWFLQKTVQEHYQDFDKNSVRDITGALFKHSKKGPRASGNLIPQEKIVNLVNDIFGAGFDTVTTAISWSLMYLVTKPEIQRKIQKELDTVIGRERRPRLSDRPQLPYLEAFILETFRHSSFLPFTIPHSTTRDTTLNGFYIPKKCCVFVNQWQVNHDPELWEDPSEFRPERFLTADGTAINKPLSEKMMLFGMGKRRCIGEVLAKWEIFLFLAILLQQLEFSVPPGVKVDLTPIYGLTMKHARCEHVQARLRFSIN

Regarding `COc1c(O)cc2oc(-c3ccc(O)c(O)c3)cc(=O)c2c1O`, the outcome in assay [1], in [2] and in assay [4] was “inactive” throughout. Moreover, the Potency in [3] was 6.31 µM (active); in assay [5], 10.7 µM (active). The Potency result in assay [6], in [7], in assay [8], in [9] and in assay [10] was “inactive” each time.
`Cc1ccn2c(=O)c(NC(=O)c3ccc(Br)o3)c(C)nc2c1`: the Potency result in assay [5], in assay [6] and in [8] was “inactive” each time. For the same compound, the activation in assay [7] is 4.58% [at 17.1 µM, percent relative to cAMP agonist control] (inactive); in assay [10], -2.62% [at 30.8 µM] (inactive). In addition, the activity change, negative = inhibition in assay [9] is -1.7% [at 30.8 µM] (inactive).
For the compound `c1ccc(NN(Cc2cnccn2)c2ccccc2)cc1`, the Potency in assay [11] was > 11.4 µM (inactive); in assay [13], 2 µM (active); in assay [16], > 46 µM (inactive); in assay [17], > 9.22 µM (inactive); in assay [19] it was 3.16 µM (active); in [21] it was 2 µM (active). Besides, the results for the activity change, negative = inhibition in [12] and in [14] were -14% (inactive) and -17.6% (inactive), respectively. Besides, the outcome in assay [15] is “inactive”. The Potency result in [18], in [5], in assay [6], in [7], in [8] and in assay [9] was “inactive” each time. The Potency result in [10] was “inactive”. For the same compound, the activity change, positive = activation in [20] is -52.2% [at 11.4 µM] (inactive).
As to `Cc1onc(-c2c(Cl)cccc2Cl)c1COC(=O)c1ccc(Cl)cc1`, the Potency entry in assay [5], in assay [6], in assay [7], in [8], in assay [9] and in assay [10] was “inactive” throughout.
Regarding `COC(=O)c1cc(Br)c(=O)n(Cc2ccc3c(c2)OCO3)c1`, the activity change, negative = inhibition in assay [12] was -2.94% [at 17.2 µM] (inactive); in assay [14], 2.18% [at 17.2 µM] (inactive); in assay [9], 5.45% [at 30.8 µM] (inactive). In addition, the outcome in assay [15] is “inactive”. The Potency in assay [16] was > 20.6 µM (inactive). The Potency entry in [5], in assay [6] and in assay [8] was “inactive” throughout. Also, the activation is -3.61% [at 17.1 µM, percent relative to cAMP agonist control] (inactive) in [7] and 2.16% [at 30.8 µM] (inactive) in assay [10].
Regarding `CCCc1cc2c(-c3ccccc3)cc(=O)oc2cc1OCc1ccc(C(=O)O)o1`, the Potency was 75.7 µM (active) in [5] and 24.1 µM (active) in assay [23]. Further, the Potency entry in assay [6], in [7], in [8], in assay [9] and in assay [10] was “inactive” in each case. Also, the results for the activity in assay [22], in assay [24] and in assay [25] were -44.4%, -57.8% and -42%, respectively.
